In the OligoGym collection:

Molecular target: TRMT1
Assay: pooled miR-30 sensor sort-seq; sequence = guide strand
Conditions: shRNA
Note: reference of the scale not given here.

Sequence | sensor-assay potency score (higher = more potent)
TTTGCGTGTCCTTCTCTCCTGG | 0.33
TAGTACAGAGGCACGTCCGGGA | -0.101
TCATTGAGCTGGACATTCCGGC | 0.0258
TTGTTCTGAAGCAGCCTGCGTC | -0.663
TTGAGCTGGACATTCCGGCGTA | 0.567
TCGTTTGCAACCACAGATCTGA | -0.44
TAGTCTCTGATAGTCGCTCCCG | -0.643
TCTCCTGGAACCTTGATCTGGA | -0.0549
TCGGTGACTGTCGTCTCCTGGA | -1.21
TTGCGTGTCCTTCTCTCCTGGA | -0.847

Molecular target: TRO
Assay: as above
Conditions: shRNA

Sequence | sensor-assay potency score (higher = more potent)
TTAGTAATAGTCTTTATAGGGG | -0.72
TAGTGCTCAGTGTACCACCAAA | -1.66
TTGAGCACACTGCCAAAGCTGG | -0.914
TTCATCTTGCTAGTCTCGTGGT | 0.132
TTGGGTGTGTCCTTGGTCGTTC | 0.127
TAGTATTAGATGCACTGCCAAA | -1.27
TTGATGGGGATCTTTGTCTGGT | -0.592
TTGAGTGCACTGCCAAAGCTGA | -0.944
TAAAATGGCCACATCTCGCGGT | 0.238
TTTCATCTTGCTAGTCTCGTGG | 0.184
TACACCACTAAAGCCAGCCGTG | -1.01
TTGGTCAGCATTTGGAGTCTGG | 0.322
